Data as given in PubChem BioAssay (EPA / NIEHS).
Where “and” joins values, the source holds several entries; their conditions need not be identical. Equal entries are not always repeated. Results filed as inconclusive are left out. Calls of active or inactive are those of the source. How the source made its calls, unless noted: active means hit-call score of the fitted dose curve at least 0.9, where 1 is the maximum; inconclusive means response in the unintended direction; inactive means score below 0.9.

These molecules were tested against human Norepinephrine Transporter (NET), SLC6A2 (gene 6530) (UniProt P23975) (assay: NVS_TR_hNET: NovaScreen (NVS) Transporter Assay for human Norepinephrine Transporter (NET) (AID 2283377);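 further: cell-free membrane protein extracted from CHO cells expressing human NET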;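 on AC50: displacement of radioligand from human NET seen as loss of scintillation signal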).
human Norepinephrine Transporter (NET), SLC6A2 (gene 6530), sequence (P23975 whole entry, looked up): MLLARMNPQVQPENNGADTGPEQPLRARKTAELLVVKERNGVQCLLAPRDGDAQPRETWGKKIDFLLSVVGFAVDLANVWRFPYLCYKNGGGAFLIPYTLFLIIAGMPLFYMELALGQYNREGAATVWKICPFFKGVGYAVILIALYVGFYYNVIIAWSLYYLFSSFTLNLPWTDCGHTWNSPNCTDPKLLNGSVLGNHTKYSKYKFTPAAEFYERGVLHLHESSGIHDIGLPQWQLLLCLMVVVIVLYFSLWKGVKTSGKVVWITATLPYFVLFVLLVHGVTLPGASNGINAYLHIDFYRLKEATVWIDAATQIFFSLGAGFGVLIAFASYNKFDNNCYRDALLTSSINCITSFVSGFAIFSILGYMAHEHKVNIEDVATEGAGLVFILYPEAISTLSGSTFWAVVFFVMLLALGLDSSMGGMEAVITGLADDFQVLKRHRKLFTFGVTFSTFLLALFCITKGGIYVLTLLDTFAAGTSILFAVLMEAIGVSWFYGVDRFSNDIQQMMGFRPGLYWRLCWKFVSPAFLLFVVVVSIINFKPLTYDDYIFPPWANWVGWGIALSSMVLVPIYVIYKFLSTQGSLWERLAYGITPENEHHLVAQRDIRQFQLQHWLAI
In short: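 Single-concentration duplicate screen at 25 uM, then concentration-response for actives; displacement of specific radioligand from human NET in CHO membrane extracts, filter-based scintillation detection at 1 h relative to DMSO.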
With `Oc1cccc2c(O)cccc12` the outcome was “inactive”.
For `CN(C)c1ccc(C(=C2C=CC(=[N+](C)C)C=C2)c2ccccc2)cc1`, the AC50 was 18.3 µM (active) and 5.15 µM (active).
For `N=C(N)c1ccc(OCCCCCOc2ccc(C(=N)N)cc2)cc1`, the AC50 was 725 nM (active).
For `O=C1OC2(c3ccccc31)c1cc(I)c(O)c(I)c1Oc1c2cc(I)c(O)c1I`, the AC50 was 566 nM (active).
`CN(Cc1cnc2nc(N)nc(N)c2n1)c1ccc(C(=O)N[C@@H](CCC(=O)O)C(=O)O)cc1` was tested, and the outcome was “inactive”.
`NC(=NCCCCCCN=C(N)/N=C(\N)Nc1ccc(Cl)cc1)/N=C(\N)Nc1ccc(Cl)cc1` was tested, and the AC50 was 356 nM (active).
With `CC(O)COc1ccccc1` (stereo not drawn) the outcome was “inactive”.
In the case of `Clc1ccc2c(Cl)ccnc2c1`, the AC50 is reported as 25000 nM (active).
In the case of `Clc1ccc(Nc2nnc(Cc3ccncc3)c3ccccc23)cc1`, the AC50 is reported as 898 nM (active).
With `CCCCCCCCCCCCCCCCCC[N+](C)(C)Cc1ccccc1` the AC50 was 2490 nM (active).
With `CCCCCc1ccc(O)cc1` the AC50 was 14600 nM (active).

What follows are molecules tested against mouse Estrogen Receptor alpha (Era), Esr1 (gene 13982) (UniProt P19785) (assay: NVS_NR_mERa: NovaScreen (NVS) Nuclear Receptor Binding Assay for mouse Estrogen Receptor alpha (Era) (AID 2283378);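 further: hit means loss of bound radioligand signal relative to DMSO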).
mouse Estrogen Receptor alpha (Era), Esr1 (gene 13982), sequence (P19785 whole entry, looked up): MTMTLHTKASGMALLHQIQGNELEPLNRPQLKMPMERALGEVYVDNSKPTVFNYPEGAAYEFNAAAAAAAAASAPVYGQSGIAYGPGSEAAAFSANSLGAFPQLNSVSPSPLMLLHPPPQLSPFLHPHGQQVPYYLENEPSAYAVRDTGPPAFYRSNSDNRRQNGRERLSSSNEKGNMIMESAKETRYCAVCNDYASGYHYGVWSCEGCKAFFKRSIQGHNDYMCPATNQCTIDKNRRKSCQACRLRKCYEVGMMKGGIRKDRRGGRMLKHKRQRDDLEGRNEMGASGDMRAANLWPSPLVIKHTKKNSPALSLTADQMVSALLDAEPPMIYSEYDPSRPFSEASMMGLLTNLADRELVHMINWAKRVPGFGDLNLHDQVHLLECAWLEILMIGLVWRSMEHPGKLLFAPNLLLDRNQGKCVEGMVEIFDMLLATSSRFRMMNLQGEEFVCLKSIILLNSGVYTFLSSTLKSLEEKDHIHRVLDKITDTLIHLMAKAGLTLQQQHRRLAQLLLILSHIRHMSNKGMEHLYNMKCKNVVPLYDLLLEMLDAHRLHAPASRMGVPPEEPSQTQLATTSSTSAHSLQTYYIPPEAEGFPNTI
In short: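 Measurements come from scintillation counting after filtration, taken 18 hours after chemicals were added to a cell-free mouse Era preparation with radioligand. Screening was duplicate at 25 uM, with concurrent positive and negative controls and confirmatory concentration series for actives.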
With `C=CC(C)(CCC=C(C)C)OC(C)=O` (stereo not drawn) the outcome was “inactive”.
With `CN(Cc1cnc2nc(N)nc(N)c2n1)c1ccc(C(=O)N[C@@H](CCC(=O)O)C(=O)O)cc1` the outcome was “inactive”.
`NC(=NCCCCCCN=C(N)/N=C(\N)Nc1ccc(Cl)cc1)/N=C(\N)Nc1ccc(Cl)cc1` was tested, and the AC50 was 137 nM (active) and 292 nM (active).
`CCCCCCCCCCCCOC(=O)c1cc(O)c(O)c(O)c1` was tested, and the AC50 was 12.4 µM (active).

The molecules below were run against Agonist Androgen Response Element (ARE), AR (gene 367) (UniProt P10275) (assay: OT_AR_ARELUC_AG_1440: Odyssey Thera (OT) 24-hour CHO-K1 Luciferase Assay for Agonist Androgen Response Element (ARE) (AID 2283379)).
Agonist Androgen Response Element (ARE), AR (gene 367), sequence (P10275 whole entry, looked up): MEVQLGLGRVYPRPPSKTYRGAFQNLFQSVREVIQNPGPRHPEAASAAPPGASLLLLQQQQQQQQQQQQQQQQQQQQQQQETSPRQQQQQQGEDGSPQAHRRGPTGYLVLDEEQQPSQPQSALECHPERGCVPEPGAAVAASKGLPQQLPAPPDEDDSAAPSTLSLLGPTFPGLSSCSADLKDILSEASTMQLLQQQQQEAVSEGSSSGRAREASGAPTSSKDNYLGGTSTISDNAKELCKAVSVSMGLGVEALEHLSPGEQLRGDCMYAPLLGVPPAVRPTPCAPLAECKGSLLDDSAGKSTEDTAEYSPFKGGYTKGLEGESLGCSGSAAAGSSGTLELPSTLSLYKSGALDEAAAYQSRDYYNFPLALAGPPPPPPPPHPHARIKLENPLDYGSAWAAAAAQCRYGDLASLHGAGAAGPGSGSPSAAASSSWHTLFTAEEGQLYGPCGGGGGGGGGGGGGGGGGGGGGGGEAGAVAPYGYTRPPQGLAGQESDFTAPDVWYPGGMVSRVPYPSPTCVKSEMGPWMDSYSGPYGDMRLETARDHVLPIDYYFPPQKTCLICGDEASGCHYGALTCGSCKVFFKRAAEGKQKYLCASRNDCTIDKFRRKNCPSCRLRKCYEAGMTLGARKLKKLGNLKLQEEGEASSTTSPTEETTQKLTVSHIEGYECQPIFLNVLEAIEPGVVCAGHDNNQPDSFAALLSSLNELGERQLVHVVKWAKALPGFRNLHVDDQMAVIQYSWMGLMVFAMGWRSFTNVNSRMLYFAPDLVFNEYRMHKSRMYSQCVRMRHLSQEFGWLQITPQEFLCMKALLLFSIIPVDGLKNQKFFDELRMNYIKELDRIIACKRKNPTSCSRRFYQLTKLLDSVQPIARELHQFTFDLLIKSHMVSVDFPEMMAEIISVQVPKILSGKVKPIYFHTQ
In short: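 Readout: luciferase bioluminescence from CHO-K1 ARE-luc cells, measured 24 h post-dosing; agonism = increased mean luminescence vs DMSO controls, fitted in positive direction.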
For `O=C(c1ccccc1)c1ccccc1`, the outcome was “inactive”.
For `CN(Cc1cnc2nc(N)nc(N)c2n1)c1ccc(C(=O)N[C@@H](CCC(=O)O)C(=O)O)cc1`, the outcome was “inactive”.
In the case of `NC(=NCCCCCCN=C(N)/N=C(\N)Nc1ccc(Cl)cc1)/N=C(\N)Nc1ccc(Cl)cc1`, the outcome is reported as “inactive”.
`CC(O)COc1ccccc1` (stereo not drawn) was tested, and the outcome was “inactive”.
With `CCCCc1ccc2ccccc2c1S(=O)(=O)O` the AC50 was 13.3 µM (active).
For `CN(C)CCOC(c1ccccc1)c1ccccc1`, the outcome was “inactive”.
With `CCCCCCCCCC=CCC1CC(=O)OC1=O` (stereo not drawn) the AC50 was 21.2 µM (active).
In the case of `Cc1cc(C(=C2C=CC(=Nc3ccc(S(=O)(=O)O)cc3)C=C2)c2ccc(Nc3ccc(S(=O)(=O)O)cc3)cc2)cc(S(=O)(=O)O)c1N`, the outcome is reported as “inactive”.

Each molecule was assayed against Estrogen receptor beta (Homo sapiens) (UniProt Q92731) (assay: OT_ER_ERbERb_1440: Odyssey Thera (OT) 24-hour HEK293T Protein-Complementation Assay for Estrogen Receptor-beta/-beta Homodimer (AID 2283380);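 further: fluorescence gain from ER beta LBD homodimer complementation read by laser scanning cytometry; scored as signal increase over DMSO baseline for both agonists and antagonists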).
Estrogen receptor beta (Homo sapiens), sequence (Q92731 whole entry, looked up, the tested form may be a part): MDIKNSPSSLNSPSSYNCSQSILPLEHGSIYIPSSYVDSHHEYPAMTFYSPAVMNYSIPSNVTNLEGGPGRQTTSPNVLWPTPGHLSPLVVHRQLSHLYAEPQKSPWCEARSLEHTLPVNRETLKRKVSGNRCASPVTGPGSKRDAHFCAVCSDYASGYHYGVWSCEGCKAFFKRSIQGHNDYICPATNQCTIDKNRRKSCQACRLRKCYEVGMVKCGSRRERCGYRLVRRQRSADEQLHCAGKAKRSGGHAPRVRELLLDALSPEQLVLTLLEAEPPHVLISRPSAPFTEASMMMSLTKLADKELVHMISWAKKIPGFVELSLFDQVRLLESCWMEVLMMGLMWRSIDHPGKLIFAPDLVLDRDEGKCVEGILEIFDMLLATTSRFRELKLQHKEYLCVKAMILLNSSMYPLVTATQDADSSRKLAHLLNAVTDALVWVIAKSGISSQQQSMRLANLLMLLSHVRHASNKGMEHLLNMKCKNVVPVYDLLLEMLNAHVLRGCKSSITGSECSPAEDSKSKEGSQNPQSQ
In short: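 Fluorescence increase, nuclear for agonists or whole-cell for antagonists, relative to DMSO vehicle, quantified by laser scanning cytometer after fixation and Draq5 staining. Readout from 24 h treatment of HEK293T cells carrying complementation-paired ER beta LBD (aa 310-547).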
With `CCCCCCCCCCCC(=O)O` the outcome was “inactive”.
In the case of `CCC(C)c1ccccc1O` (stereo not drawn), the outcome is reported as “inactive”.
With `CN(Cc1cnc2nc(N)nc(N)c2n1)c1ccc(C(=O)N[C@@H](CCC(=O)O)C(=O)O)cc1` the outcome was “inactive”.
With `CC(O)COc1ccccc1` (stereo not drawn) the outcome was “inactive”.
With `C[C@]12CC[C@@H]3c4ccc(O)cc4CC[C@H]3[C@@H]1C[C@@H](O)[C@@H]2O` the AC50 was 0.03 µM (active).
For `CC(C)[C@@H]1CC[C@@H](C)C[C@H]1O`, the outcome was “inactive”.
With `O=C(CCCN1CCC(O)(c2ccc(Cl)cc2)CC1)c1ccc(F)cc1` the outcome was “inactive”.
In the case of `CCCCc1ccc2ccccc2c1S(=O)(=O)O`, the outcome is reported as “inactive”.
`CN(C)CCOC(c1ccccc1)c1ccccc1` was tested, and the outcome was “inactive”.
With `CCCCCCCCCC=CCC1CC(=O)OC1=O` (stereo not drawn) the outcome was “inactive”.
For `Cc1cc(C(=C2C=CC(=Nc3ccc(S(=O)(=O)O)cc3)C=C2)c2ccc(Nc3ccc(S(=O)(=O)O)cc3)cc2)cc(S(=O)(=O)O)c1N`, the outcome was “inactive”.
`CCCCCCCCCCCCOC(=O)c1cc(O)c(O)c(O)c1` was tested, and the AC50 was 11.9 µM (active).

Each molecule was assayed against Estrogen receptor (Homo sapiens) (UniProt P03372) (assay: OT_ERa_GFPERaERE_0480: Odyssey Thera (OT) 8-hour HeLa Transcription Induction Assay for Estrogen Receptor (AID 2283381; active means hit-call score of the fitted dose curve at least 0.9, where 1 is the maximum; inactive means score below 0.9)).
Estrogen receptor (Homo sapiens), sequence (P03372 whole entry, looked up): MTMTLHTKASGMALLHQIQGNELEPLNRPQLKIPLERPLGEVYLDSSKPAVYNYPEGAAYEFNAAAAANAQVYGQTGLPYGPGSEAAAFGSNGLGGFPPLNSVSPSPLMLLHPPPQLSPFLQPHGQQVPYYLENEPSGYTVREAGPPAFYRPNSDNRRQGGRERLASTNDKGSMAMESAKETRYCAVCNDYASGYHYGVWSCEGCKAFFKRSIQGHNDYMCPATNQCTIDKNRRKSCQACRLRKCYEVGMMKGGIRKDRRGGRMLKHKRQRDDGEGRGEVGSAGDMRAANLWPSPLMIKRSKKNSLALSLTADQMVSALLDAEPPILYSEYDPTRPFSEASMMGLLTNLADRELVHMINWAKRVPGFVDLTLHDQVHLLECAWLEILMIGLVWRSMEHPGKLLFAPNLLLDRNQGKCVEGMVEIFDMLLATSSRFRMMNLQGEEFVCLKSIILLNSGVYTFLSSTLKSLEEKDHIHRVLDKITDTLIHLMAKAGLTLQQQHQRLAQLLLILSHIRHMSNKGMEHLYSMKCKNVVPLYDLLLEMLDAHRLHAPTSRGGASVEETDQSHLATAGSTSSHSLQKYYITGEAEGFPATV
In short: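 GFP-ERE reporter, HeLa, 8 h exposure. Readout: fluorescence microscopy, high-content image analysis. Fit direction positive vs DMSO negative control.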
`N=C(N)c1ccc(OCCCCCOc2ccc(C(=N)N)cc2)cc1` was tested, and the outcome was “inactive”.
For `C=CC(C)(CCC=C(C)C)OC(C)=O` (stereo not drawn), the outcome was “inactive”.
`CN(Cc1cnc2nc(N)nc(N)c2n1)c1ccc(C(=O)N[C@@H](CCC(=O)O)C(=O)O)cc1` was tested, and the outcome was “inactive”.
With `NC(=NCCCCCCN=C(N)/N=C(\N)Nc1ccc(Cl)cc1)/N=C(\N)Nc1ccc(Cl)cc1` the AC50 was 24.5 µM (active).
For `CCCCc1ccc2ccccc2c1S(=O)(=O)O`, the outcome was “inactive”.
With `CN(C)CCOC(c1ccccc1)c1ccccc1` the outcome was “inactive”.
For `CCCCCCCCCC=CCC1CC(=O)OC1=O` (stereo not drawn), the outcome was “inactive”.
In the case of `Cc1cc(C(=C2C=CC(=Nc3ccc(S(=O)(=O)O)cc3)C=C2)c2ccc(Nc3ccc(S(=O)(=O)O)cc3)cc2)cc(S(=O)(=O)O)c1N`, the outcome is reported as “inactive”.
In the case of `CCCCCCCCCCCCOC(=O)c1cc(O)c(O)c(O)c1`, the AC50 is reported as 49.2 µM (active).

What follows are molecules tested against Estrogen receptor (Homo sapiens) (UniProt P03372) (assay: OT_ERa_GFPERaERE_0120: Odyssey Thera (OT) 2-hour HeLa Transcription Induction Assay for Estrogen Receptor (AID 2283382)).
In short: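 Fluorescence microscopy read-out: inducible fluorescent protein reporter in HeLa cells, imaged 2 h post-dose. Signal increase over DMSO negative control fitted as single primary endpoint via high content image analysis.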
For `N=C(N)c1ccc(OCCCCCOc2ccc(C(=N)N)cc2)cc1`, the outcome was “inactive”.
With `C=CC(C)(CCC=C(C)C)OC(C)=O` (stereo not drawn) the outcome was “inactive”.
With `CN(Cc1cnc2nc(N)nc(N)c2n1)c1ccc(C(=O)N[C@@H](CCC(=O)O)C(=O)O)cc1` the outcome was “inactive”.
With `NC(=NCCCCCCN=C(N)/N=C(\N)Nc1ccc(Cl)cc1)/N=C(\N)Nc1ccc(Cl)cc1` the AC50 was 28.6 µM (active).
`CCCCc1ccc2ccccc2c1S(=O)(=O)O` was tested, and the outcome was “inactive”.
`CN(C)CCOC(c1ccccc1)c1ccccc1` was tested, and the outcome was “inactive”.
In the case of `CCCCCCCCCC=CCC1CC(=O)OC1=O` (stereo not drawn), the outcome is reported as “inactive”.
`Cc1cc(C(=C2C=CC(=Nc3ccc(S(=O)(=O)O)cc3)C=C2)c2ccc(Nc3ccc(S(=O)(=O)O)cc3)cc2)cc(S(=O)(=O)O)c1N` was tested, and the outcome was “inactive”.
In the case of `CCCCCCCCCCCCOC(=O)c1cc(O)c(O)c(O)c1`, the AC50 is reported as 84.1 µM (active).
